The record followed here is PubChem BioAssay (Tox21).

A short description of assay [1]: A CellTox Green Cytotoxicity Assay to monitor cytotoxicity in HepG2 cells - 0 hour (AID 1224882). Also: nearly all actives have a fitted effect of over 35% in size. The method in brief:
(§1)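 Fluorescent DNA-binding dye, 600 HepG2 cells/well, 5 h preincubation then compound in DMSO; same plates read at 0–40 h, 37 C.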

Assay [2] in a line: A CellTox Green Cytotoxicity Assay to monitor cytotoxicity in HEK293 cells - 8 hour (AID 1224884). Also: nearly all actives have a fitted effect of over 35% in size. The method in brief:
(§2)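 Homogeneous no-lysis format: HEK293 cell suspension mixed with CellTox Green reagent, seeded, incubated 5 h at 37 C/5% CO2, then dosed by pintool with compound in DMSO.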

Assay [3] is described as follows: qHTS RealTime-Glo MT Cell Viability Assay in HepG2 cells - 16 hour (AID 1224885). Also: nearly all actives have a fitted effect of over 50% in size. The method in brief: (§3)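 Luminescence read-out: viable HepG2 cells reduce a prosubstrate to a NanoLuc substrate, giving a signal proportional to live cell number. Reads taken at 0, 8, 16, 24, 32 and 40 h of compound exposure at 37 C.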
A short description of assay [4]: qHTS RealTime-Glo MT Cell Viability Assay in HEK293 cells - 24 hour (AID 1224886). Also: nearly all actives have a fitted effect of over 50% in size. Also: potency is read from the fitted curve at half-maximal effect. In outline: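 Nonlytic real-time viability readout: viable cells convert prosubstrate to NanoLuc substrate, giving luminescence proportional to live cell number. HEK293, 600 cells/well, compound added after 5 h, continuous culture at 37 C.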
Assay [5] in a line: qHTS RealTime-Glo MT Cell Viability Assay in HEK293 cells - 8 hour (AID 1224887). Also: nearly all actives have a fitted effect of over 50% in size. Also: potency is read from the fitted curve at half-maximal effect. The method in brief:
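Measured as luminescence from the same continuously cultured HEK293 wells at successive time points (0, 8, 16, 24, 32, 40 h) after compound addition. Reagent present from seeding; dosing at 5 h; incubation 37 C.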
On the technique in general: Quantitative high-throughput screening tests each substance at several concentrations.

The nature of assay [6]: A CellTox Green Cytotoxicity Assay to monitor cytotoxicity in HEK293 cells - 16 hour (AID 1224888). Also: nearly all actives have a fitted effect of over 35% in size. In outline: as §2
Assay [7] is described as follows: qHTS RealTime-Glo MT Cell Viability Assay in HepG2 cells - 0 hour (AID 1224889). Also: nearly all actives have a fitted effect of over 50% in size. Also: potency is read from the fitted curve at half-maximal effect. The method in brief:
as §3

A short description of assay [8]: A CellTox Green Cytotoxicity Assay to monitor cytotoxicity in HepG2 cells - 8 hour (AID 1224890). Also: nearly all actives have a fitted effect of over 45% in size. The method in brief:
as §1

The nature of assay [9]: A CellTox Green Cytotoxicity Assay to monitor cytotoxicity in HepG2 cells - 32 hour (AID 1224883). Also: nearly all actives have a fitted effect of over 50% in size. Also: potency is read from the fitted curve at half-maximal effect. In outline:
as §1

Assay [10] in a line: qHTS assay to identify small molecule antagonists of the estrogen receptor alpha (ER-alpha) signaling pathway using the BG1 cell line in the presence of 0.1 nM 17-beta-estradiol - cell viability counter screen (AID 1259241). Also: nearly all actives have a fitted effect of over 40% in size. Also: potency is read from the fitted curve at half-maximal effect. The method in brief:
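Live-cell protease activity (CellTiter-Fluor fluorescence, 30 min) was read in the same wells after VM7Luc4E2 cells had been exposed to compounds with 0.1 nM 17beta-estradiol for 22 hr at 37C.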

Inconclusive results are not listed. Some structures have more than one record in an assay (separate samples or runs), and their calls can disagree. The source made the active and inactive calls. Calls follow the shape of the dose curve; as a rule, active = well fitted curve in the direction sought with a large enough effect in the repeat runs; inconclusive = weak or mixed curves; inactive = no such curve, though single readings can be large; an effect the other way counts as inactive or inconclusive.

As for `c1cc2ccc3cccc4ccc(c1)c2c34`, the Potency result in [1], in [2], in [3], in [4], in [5] and in assay [6] was “inactive” each time. Also, the Potency result in assay [7] and in assay [8] was “inactive” in each case.
Turning to `CCCN(CC1CC1)c1c([N+](=O)[O-])cc(C(F)(F)F)cc1[N+](=O)[O-]`, the Potency entry in assay [1], in [9], in assay [3], in assay [4], in assay [7] and in assay [8] was “inactive” in each case. Besides, in [10], the Potency entry is “inactive”.
Turning to `O=C(Nc1ccccc1)Nc1ccnc(Cl)c1`, the Potency result in assay [1], in assay [2], in [3] and in assay [6] was “inactive” each time. In assay [4], the Potency is 19.5 µM (active).
With `CCOP(=S)(OCC)Oc1nc(Cl)c(Cl)cc1Cl`, the Potency result in [1], in assay [9], in assay [3], in assay [7], in assay [8] and in [10] was “inactive” in each case. Besides, the Potency in assay [4] is 21.9 µM (active) and inactive; in assay [5], 19.5 µM (active) and inactive.
As to `CS/C(C)=N/OC(=O)N(C)SN(C)C(=O)O/N=C(\C)SC`, the Potency entry in assay [1], in assay [7] and in assay [10] was “inactive” throughout. The values for the Potency in assay [9], in [4] and in assay [5] were 54.9 µM (active), 49 µM (active) and 43.6 µM (active), respectively.
As for `COC(=O)C(C)N(C(=O)Cc1ccccc1)c1c(C)cccc1C` (stereo not given), the Potency result in [1], in [2], in [3], in assay [6], in [8] and in assay [10] was “inactive” throughout. The Potency in [7] was 21.9 µM (active).
With `Clc1ccc(C2(Cn3cncn3)CC(Br)CO2)c(Cl)c1` (stereo not given), the Potency result in [1], in [2], in [7] and in assay [8] was “inactive” throughout. In addition, the Potency in [9] was 34.5 µM (active); in assay [4], 27.4 µM (active).
For `CO/C=C(/C(=O)OC)c1ccccc1COc1cccc(C(F)(F)F)n1`, the Potency result in assay [1], in assay [9], in assay [3], in assay [6], in assay [7] and in assay [8] was “inactive” throughout.
Take `O=C(CBr)c1ccccc1`: the Potency result in assay [9], in assay [2], in assay [3], in assay [4], in assay [5] and in [6] was “inactive” each time. Besides, the Potency result in assay [7], in assay [8] and in assay [10] was “inactive” in each case.
Take `Oc1ccc(Cl)c(Cl)c1Cl`: the Potency result in assay [1], in assay [2], in [3], in [5], in [6] and in [7] was “inactive” in each case. For the same compound, the Potency result in [8] and in assay [10] was “inactive” in each case.
Take `ClC=C(Cl)Cl`: the Potency result in [9], in assay [2], in assay [3], in assay [4], in assay [5] and in [6] was “inactive” throughout. The Potency entry in assay [7], in assay [8] and in [10] was “inactive” in each case.
Turning to `CC(C)N(C(=O)COc1nnc(C(F)(F)F)s1)c1ccc(F)cc1`, the Potency entry in assay [1], in assay [9], in [2], in [6], in [7] and in assay [10] was “inactive” each time. The Potency in assay [5] is 34.7 µM (active).
As for `O=C(O)CC(Cl)C(=O)O` (stereo not given), the Potency result in [1], in [2], in [3], in [4], in assay [5] and in assay [6] was “inactive” in each case. The Potency result in [7] and in [8] was “inactive” in each case.
With `CN1[C@@H]2CC[C@H]1CC(OC(=O)c1cc(Cl)cc(Cl)c1)C2` (stereo not given in full), the Potency result in assay [1], in assay [2], in assay [5], in [7], in assay [8] and in assay [10] was “inactive” throughout. The Potency in assay [9] is 23.9 µM (active).
Turning to `NC(=O)CI`, the Potency entry in assay [1], in assay [5] and in assay [10] was “inactive” throughout.
As for `NS(=O)(=O)C(F)(F)C(F)(F)C(F)(F)C(F)(F)C(F)(F)C(F)(F)C(F)(F)C(F)(F)F`, the Potency entry in [1], in [2], in assay [3], in assay [4], in [6] and in assay [7] was “inactive” throughout. In addition, the Potency entry in assay [8] was “inactive”.
For the compound `Clc1ccc(C(OCCN2CCCCC2)c2ccccc2)cc1` (stereo not given), the Potency entry in assay [1], in [2], in assay [3], in assay [5], in assay [6] and in assay [7] was “inactive” in each case. Also, the Potency result in assay [8] and in assay [10] was “inactive” in each case.
Take `COc1nn(CSP(=S)(OC)OC)c(=O)s1`: the Potency entry in assay [1], in assay [2], in [3], in [4], in assay [5] and in [6] was “inactive” each time. For the same compound, the Potency result in assay [7], in assay [8] and in assay [10] was “inactive” in each case.
Consider `CC(C)(C)c1cc([N+](=O)[O-])cc([N+](=O)[O-])c1O`, for which the Potency result in assay [1], in [3], in assay [5] and in assay [6] was “inactive” in each case. Besides, the Potency in assay [10] is 13.6 µM (active).
As for `ClP(Cl)(Cl)(Cl)Cl`, the Potency entry in assay [1], in assay [2], in assay [5], in assay [6] and in assay [10] was “inactive” in each case.
Take `COCC(C)N(C(=O)CCl)c1c(C)csc1C` (stereo not given): the Potency entry in assay [1], in assay [2], in [3], in [4], in assay [5] and in [6] was “inactive” in each case. The Potency result in [7], in [8] and in assay [10] was “inactive” each time.
On to `C=CC(=O)OC`, for which the Potency entry in [9], in assay [2], in assay [3], in assay [4], in [5] and in assay [6] was “inactive” throughout. The Potency entry in assay [7], in assay [8] and in assay [10] was “inactive” in each case.
As to `CCOC(=O)C(Cl)C(C)=O` (stereo not given), the Potency entry in assay [1], in [3], in [4], in assay [5], in assay [6] and in [7] was “inactive” throughout. In addition, the Potency result in assay [8] and in assay [10] was “inactive” throughout. Moreover, in assay [9], the Potency was 24.8 µM (active).
For the compound `CC(O)(CS(=O)(=O)c1ccc(F)cc1)C(=O)Nc1ccc(C#N)c(C(F)(F)F)c1` (stereo not given), the Potency entry in assay [1], in assay [9], in assay [2], in assay [6] and in assay [10] was “inactive” each time.
